Screening results (PubChem BioAssay)
Sfp PPTase inh: qHTS Assay for Inhibitors of Bacillus subtilis Sfp phosphopantetheinyl transferase (PPTase) | AID 1490, 2009 | 3.5% of 310,000 active | Biochemical Sfp PPTase activity, qHTS | Potency, µM, inactives show largest response in the series, negative = inhibition, usual class: inhibitors | 4'-phosphopantetheinyl transferase ffp (Bacillus subtilis), Q9F4F7;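 further: the enzyme is Sfp with the accession as filed and its product quenches rhodamine fluorescence; potency means the concentration at half of the fitted maximal effect; 0% = enzyme reaction without inhibitor and -100% = no enzyme wells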
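Buffer: 50 mM Hepes-Na pH 7.6, 10 mM MgCl2, 0.01% Nonidet P-40, 0.01% BSA. Enzyme 15 nM, pre-exposed to compound 15 min; substrates then added and fluorescence change tracked over 30 min.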
Tau fluor counter: Counterscreen qHTS for Inhibitors of Tau Fibril Formation, Fluorescence Polarization; AID 1463, 2008; Potency, µM (titrated, usually from 57.7 µM), for the others: top-dose activity change, negative = decrease; 0.93% of 280,000 active; tau K18 P301L Alexa594 fluorescence, heparin fibrillization; further: potency means the concentration at half of the fitted maximal effect; nearly all actives have a fitted effect of over 55% in size
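Human K18 P301L tau (15 uM unlabeled plus 0.24 uM Alexa 594-labeled, final) in 100 mM sodium acetate pH 7 was mixed with compound and 20 uM heparin and incubated 6 hr at 37 C.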
Tau fibril FP: qHTS for Inhibitors of Tau Fibril Formation, Fluorescence Polarization; Microtubule-associated protein tau (Homo sapiens), P10636; K18 P301L tau heparin fibrillization, Alexa594 FP, 6 h; Potency, µM (titrated, usually from 57.7 µM), for the others: top-dose activity, negative = inhibition, usual class: inhibitors; 0.39% of 280,000 active; AID 1468, 2008; further: potency means the concentration at half of the fitted maximal effect; nearly all actives have a fitted effect of over 55% in size
Target sequence (P10636 561-689 P618L limits assumed): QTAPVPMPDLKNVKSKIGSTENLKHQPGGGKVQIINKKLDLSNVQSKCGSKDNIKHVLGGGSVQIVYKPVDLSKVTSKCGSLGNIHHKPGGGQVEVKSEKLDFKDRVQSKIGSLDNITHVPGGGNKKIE
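Human K18 P301L fragment (15 uM unlabeled plus 0.24 uM Alexa 594-labeled) in 100 mM sodium acetate pH 7 with compound, aggregation induced by 20 uM heparin for 6 hr at 37 C. ThT (30 uM) added for 1 hr, then Alexa 594 FP read.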
KDM4E inh: qHTS Assay for Inhibitors of Human Jumonji Domain Containing 2E (JMJD2E) | Lysine-specific demethylase 4E (Homo sapiens), B2RXH2 | Potency, µM (highest dose often 57.1 µM), inactives show at the highest dose activity change, negative = inhibition, hits mostly inhibitors | 1.6% of 230,000 active | JMJD2E catalytic domain, FDH-coupled NADH fluorescence (FDH is formaldehyde dehydrogenase);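 further: potency means the concentration at half of the fitted maximal effect; 0% = wells with enzyme and -100% = buffer wells without enzyme; nearly all actives have a fitted effect of over 50% in size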
Target sequence (B2RXH2 1-337 limits assumed): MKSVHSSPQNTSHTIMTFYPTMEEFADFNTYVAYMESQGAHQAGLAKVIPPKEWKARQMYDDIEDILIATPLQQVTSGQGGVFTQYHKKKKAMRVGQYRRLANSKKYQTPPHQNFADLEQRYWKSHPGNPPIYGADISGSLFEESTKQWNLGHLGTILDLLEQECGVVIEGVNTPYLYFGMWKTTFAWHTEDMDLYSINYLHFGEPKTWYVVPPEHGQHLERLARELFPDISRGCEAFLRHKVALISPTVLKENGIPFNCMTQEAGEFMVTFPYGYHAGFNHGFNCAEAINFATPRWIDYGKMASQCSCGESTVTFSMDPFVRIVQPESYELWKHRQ
Tau fibril ThT: qHTS for Inhibitors of Tau Fibril Formation, Thioflavin T Binding; Potency, µM (top dose mostly 57.4 µM), for inactives: at the highest dose activity, negative = inhibition, actives largely listed as inhibitors; 2.1% of 270,000 active; Microtubule-associated protein tau (Homo sapiens), P10636; recombinant tau K18 P301L, heparin-induced fibrillization, ThT fluorescence; further: potency means the concentration at half of the fitted maximal effect; nearly all actives have a fitted effect of over 55% in size
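ThT emission at 510 nm, taken 1 hr after adding 30 uM dye, quantifies aggregates formed when 20 uM heparin acts on human tau K18 P301L for 6 hr at 37 C.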
Coupling enz: qHTS Assay for Inhibitors of Fructose-1,6-bisphosphate Aldolase from Giardia Lamblia: Coupling assay counterscreen. 0.67% of 290,000 active. coupling enzyme system counterscreen, AmpLite Red fluorescence. activity change, negative = inhibition, % at 58.2 µM, hits read low. AID 2472, 2010; in the data active means activity change below about -30%
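Coupling enzymes only (glyceraldehyde-3-phosphate) + compound, at 57.5 uM final, 10 min RT; add substrate/coupling/AmpLite Red mix, 20 min RT; fluorescence ex 525/em 598 nm. Actives flag coupling-system interference.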
The depositor's hits bear a star; ? = inconclusive; nt = not tested or not shown; ! = not confirmed by another sample; [ ] = remark or other dose. Hits are enriched below; roughly 5.3% of the tested compounds scored in any of these assays. Unless noted, the call rests on the fitted dose curve; in most records, active means well fitted curve in the direction sought with a large enough effect; inconclusive means small, poorly fitted or top-dose-only effect, or another doubt; inactive means no such curve, though single readings can be large; an effect the other way counts as inactive or inconclusive. Unless noted, on the % scale 0 is the no-effect control and ±100 the full control effect.

SMILES	Sfp PPTase inh	Tau fluor counter	Tau fibril FP	KDM4E inh	Tau fibril ThT	Coupling enz
CC[C@H](C)[C@H](NC(=O)[C@H](N)Cc1ccc(O)cc1)C(=O)N[C@@H](CC(N)=O)C(=O)N[C@@H](CC(C)C)C(=O)N[C@H](C(=O)N[C@@H](C(=O)N[C@@H](CCCN=C(N)N)C(=O)N[C@@H](CCC(N)=O)C(=O)N[C@@H](CCCN=C(N)N)C(=O)N[C@H](Cc1ccc(O)cc1)C(N)=O)[C@@H](C)O)[C@@H](C)CC	-2%	nt	nt	nt	nt	0
Cc1ccc(C)c(NC(=O)C(=O)NCCc2csc(-c3cccc(F)c3)n2)c1	nt	-7%	1%	nt	-3%	nt
COc1ccc(-c2nc3cnc(Oc4cccc(Cl)c4)nc3n(CCC#N)c2=O)cc1	8%	nt	nt	nt	nt	3
O=C(N/N=C\C=C\c1ccco1)c1cncc(Br)c1	40µM*	-3%	-8%	-24%	nt	-11
COc1cccc(CN2CCNC(=O)C2CC(=O)NCc2cn3ccc(C)cc3n2)c1OC (stereo unspecified)	18%	4%	1%	?	2%	-3
c1ccc(-c2ccc(-c3nccc4ccccc34)[nH]2)cc1	50µM*	?	5%	?	?	-1
CC(=O)NC1=NC(=O)/C(=C/c2cc(C)n(-c3cccc(C(=O)O)c3)c2C)S1	40µM*	-28%	-8%	?	?	4
CC(=O)Nc1ccc(S(=O)(=O)Oc2ccc(/C=N/NC(=O)c3ccc(Cl)cc3)cc2)cc1	25%	?	13µM*	-13%	?	0
CCSc1nccc(-c2nn(-c3ccc(C)cc3)ccc2=O)n1	7%	-7%	5%	?	1%	0
CC(CSC(=O)c1ccccc1)C(=O)N1C[C@@H](Sc2ccccc2)C[C@H]1C(=O)O (stereo partly specified)	20%	nt	nt	nt	nt	nt
CC1C/C(=C/c2ccccn2)C(=O)/C(=C/c2ccccn2)C1 (stereo unspecified)	45µM*	-14%	8.9µM*	?	10µM*	-1
COc1ccc(CNS(=O)(=O)c2cc(C(=O)Nc3cc(Cl)cc(Cl)c3)ccc2F)cc1	nt	3.5µM*[quencher]	3.5µM*	nt	8%	nt
CC(=O)C(C(C)=O)c1c(Cl)c(O)c(O)c2c(C(=O)c3ccccc3)coc12	6.3µM*	?	?	16µM*	16µM*	-12
CCc1ccccc1NC(=S)Nn1cnnc1	35µM*	nt	nt	nt	nt	nt
CCc1nnc2c(N(C)S(=O)(=O)c3ccc(C)cc3)nc3ccccc3n12	25%	nt	nt	nt	nt	-1
Cc1nc2sccn2c(=O)c1CCN1CCC(=C(c2ccc(F)cc2)c2ccc(F)cc2)CC1	56µM*!	?	-17%	-12%	?	-8
Nc1[nH]n(-c2ccccc2)c(=O)c1N=Nc1ccc2ncsc2c1	50µM*	5µM*[quencher]	?	-1%	2.2µM*	2
CCCn1c2ccccc2c2nnc(SCc3[nH]c(=O)[nH]c3C(=O)CCCCC(=O)OCC)nc21	25µM*	-8%	-1%	-17%	?	0
NCCCC[C@H](NC(=O)CNC(=O)[C@@H]1CCCN1C(=O)[C@H](Cc1ccc(O)cc1)NC(=O)CN)C(=O)N[C@@H](Cc1ccccc1)C(=O)O	4%	nt	nt	nt	nt	3
O=c1cc(-c2ccc(O)cc2)oc2cc(O)ccc12	3%	-14%	0%	?	-14%	-1
CCc1ccc(C(=O)CSc2ncn[nH]2)cc1	71µM*	-3%	-5%	?	-8%	4
CCCCC(=O)N1C/C=C\C(c2ccc(OC)cc2)N(Cc2ccc(F)cc2)C(=O)C1Cc1ccccc1 (stereo unspecified)	-2%	nt	nt	nt	nt	-5
O=C(NC1CCCC1)O[C@@H]1C(=O)c2cc(Br)ccc2O[C@H]1c1ccc2c(c1)OCO2	-13%	-18%	-7%	-5%	-10%	1
Cc1ccc(OCCNc2cc(N3CCN(CCO)CC3)ccc2[N+](=O)[O-])cc1C	-28%	?	-8%	-1%	16µM*	-1
NNc1nc2sc3c(c2c(=O)n1Cc1ccccc1)CCC3	32µM*	-21%	-2%	-28%	?	-1
SMILES	Sfp PPTase inh	Tau fluor counter	Tau fibril FP	KDM4E inh	Tau fibril ThT	Coupling enz
Cc1ccc(C)c(N2CCN(C(=O)c3cc4c(=O)n(Cc5ccco5)ccc4nc3C)CC2)c1	nt	-1%	0%	nt	-7%	nt
CCCCC(=O)Nc1c(C(=O)N2CCN(c3ccccc3)CC2)oc2ccccc12	nt	-18%	5%	nt	-29%	nt
CCn1c(C)cc(/C=C2/NC(=O)N(CC(=O)Nc3cccc(C)c3)C2=O)c1C	6%	-27%	-2%	22µM*	?	0
Nc1n[nH]c(C2CC2)c1N=Nc1ccc(Cl)c(Cl)c1	-8%	13µM*[quencher]	?	-4%	13µM*	-2
O=C(NCCc1ccc(Cl)cc1)c1ccc(CS(=O)Cc2cccc(Cl)c2)o1 (stereo unspecified)	nt	-14%	3%	nt	-14%	nt
Cn1c(-c2ccc(=O)[nH]c2)nc2ccccc21	18µM*	-7%	?	?	?	-33*
CCC(=O)Nc1nc(-c2ccc3c(c2)OCCO3)cs1	12%	-8%	8%	-4%	?	-1
COc1ccc(C2C(C(=O)Nc3ccccc3)=C(C)Nc3nc(-c4ccccc4Cl)nn32)cc1OC (stereo unspecified)	nt	-18%	-8%	nt	0%	nt
Cc1nc2ncnn2c(N2CCN(C(c3ccccc3)c3ccccc3)CC2)c1C	79µM*	-5%	-10%	3%	-15%	1
COc1ccccc1NC(=O)CN(C)S(=O)(=O)c1ccc2c(c1)c(=O)n(C)c(=O)n2C	nt	-7%	-5%	nt	-1%	nt
Clc1cccc(N/N=C/c2ccc(N3CCOCC3)s2)c1	?	16µM*[quencher]	?	11µM*	13µM*	-4
CCCOc1ccc(-c2nc(=S)[nH][nH]2)cc1	50µM*	-7%	0%	-3%	3%	11
COc1ccccc1NS(=O)(=O)c1cc(NC(=O)c2ccncc2)ccc1N1CCOCC1	79µM*	2%	3%	?	5%	3
COc1ccc(C(=O)c2ccc(O)cc2)c(O)c1O	28µM*	?	?	16µM*	?	-10
CN(C)c1ccc(CNS(=O)(=O)c2ccc(-c3cc(C(F)(F)F)on3)s2)cc1	nt	-13%	7%	nt	-6%	nt
O=C(Nc1cc(S(=O)(=O)N2CCOCC2)ccc1N1CCCCC1)c1cc(-c2ccccn2)nc2ccccc12	13µM*	-30%	?	?	?	4
Cc1ccc(-c2cc(C(=O)NCCc3ccccc3)c3ccccc3n2)cc1C	nt	-2%	-4%	nt	11%	nt
O=C(Nc1ccc(F)c(Cl)c1)c1cc(S(=O)(=O)N2CCCc3ccccc32)ccc1F	nt	?	?	nt	-4%	nt
Oc1[nH]c2ccccc2c1N=NC(=S)NCCc1ccccc1	-13%	13µM*[quencher]	?	10%	14µM*	-2
CCC(=O)N1c2ccc(S(=O)(=O)CCC(=O)N3CCN(c4ccc(F)cc4)CC3)cc2CC1C (stereo unspecified)	nt	-17%	0%	nt	-17%	nt
